Experiment [1] addresses Sphingosine kinase 1 (Homo sapiens) (UniProt Q9NYA1). Particulars: at 1 µM.
The target in experiment [2] is T1, Sphingosine kinase 2 (Homo sapiens) (UniProt Q9NRA0).
T1 sequence (whole entry): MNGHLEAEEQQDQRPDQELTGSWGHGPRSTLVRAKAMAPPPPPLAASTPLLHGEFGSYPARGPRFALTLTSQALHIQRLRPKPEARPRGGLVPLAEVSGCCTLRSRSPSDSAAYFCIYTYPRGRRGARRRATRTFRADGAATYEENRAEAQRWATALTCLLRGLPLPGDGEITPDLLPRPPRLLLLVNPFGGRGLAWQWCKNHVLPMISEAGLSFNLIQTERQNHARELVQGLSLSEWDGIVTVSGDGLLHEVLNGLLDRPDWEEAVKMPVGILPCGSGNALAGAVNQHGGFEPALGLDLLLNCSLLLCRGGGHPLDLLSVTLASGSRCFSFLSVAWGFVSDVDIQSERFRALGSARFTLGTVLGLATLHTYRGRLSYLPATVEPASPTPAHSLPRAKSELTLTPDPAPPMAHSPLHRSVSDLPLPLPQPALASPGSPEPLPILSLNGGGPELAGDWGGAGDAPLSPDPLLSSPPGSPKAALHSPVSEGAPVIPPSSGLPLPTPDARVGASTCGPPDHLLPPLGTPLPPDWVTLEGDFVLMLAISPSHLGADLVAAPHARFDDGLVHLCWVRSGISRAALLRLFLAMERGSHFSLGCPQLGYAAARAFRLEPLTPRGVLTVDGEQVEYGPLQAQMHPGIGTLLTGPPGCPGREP
Particulars: at 0.1 µM.

Experiment [3] has as its target T1, Sphingosine kinase 2 (Homo sapiens). Particulars: at 1 µM.
The target of experiment [4] is Casein kinase II subunit alpha (Homo sapiens) (UniProt P68400). The conditions noted are these: at 0.1 µM.
For experiment [5] the target is unchanged. The conditions noted are these: at 1 µM.
In experiment [6] the target is T2, Inhibitor of nuclear factor kappa-B kinase subunit alpha (Homo sapiens) (UniProt O15111).
T2 sequence (whole entry): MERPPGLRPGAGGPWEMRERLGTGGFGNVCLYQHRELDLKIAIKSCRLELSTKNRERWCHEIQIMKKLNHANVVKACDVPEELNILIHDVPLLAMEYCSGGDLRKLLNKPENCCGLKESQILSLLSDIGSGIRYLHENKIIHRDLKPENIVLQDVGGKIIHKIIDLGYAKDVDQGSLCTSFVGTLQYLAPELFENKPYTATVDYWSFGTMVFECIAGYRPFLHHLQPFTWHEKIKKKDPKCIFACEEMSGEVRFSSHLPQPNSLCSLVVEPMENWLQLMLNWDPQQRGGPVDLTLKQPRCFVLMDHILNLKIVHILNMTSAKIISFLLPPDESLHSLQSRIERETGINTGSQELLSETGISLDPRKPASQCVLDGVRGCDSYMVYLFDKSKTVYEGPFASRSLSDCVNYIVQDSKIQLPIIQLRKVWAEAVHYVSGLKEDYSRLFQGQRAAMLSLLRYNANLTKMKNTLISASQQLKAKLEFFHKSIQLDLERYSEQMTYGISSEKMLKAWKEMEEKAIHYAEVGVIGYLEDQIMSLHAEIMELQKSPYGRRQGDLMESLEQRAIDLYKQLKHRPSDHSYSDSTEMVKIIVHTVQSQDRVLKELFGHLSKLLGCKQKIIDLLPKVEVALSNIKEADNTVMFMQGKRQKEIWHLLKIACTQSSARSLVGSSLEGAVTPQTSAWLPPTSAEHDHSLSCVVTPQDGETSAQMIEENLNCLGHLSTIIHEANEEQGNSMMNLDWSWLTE
Particulars: at 0.1 µM.

In experiment [7] the target is T2, Inhibitor of nuclear factor kappa-B kinase subunit alpha (Homo sapiens). Particulars: at 1 µM.
The target of experiment [8] is T3, Inhibitor of nuclear factor kappa-B kinase subunit beta (Homo sapiens) (UniProt O14920).
T3 sequence (whole entry): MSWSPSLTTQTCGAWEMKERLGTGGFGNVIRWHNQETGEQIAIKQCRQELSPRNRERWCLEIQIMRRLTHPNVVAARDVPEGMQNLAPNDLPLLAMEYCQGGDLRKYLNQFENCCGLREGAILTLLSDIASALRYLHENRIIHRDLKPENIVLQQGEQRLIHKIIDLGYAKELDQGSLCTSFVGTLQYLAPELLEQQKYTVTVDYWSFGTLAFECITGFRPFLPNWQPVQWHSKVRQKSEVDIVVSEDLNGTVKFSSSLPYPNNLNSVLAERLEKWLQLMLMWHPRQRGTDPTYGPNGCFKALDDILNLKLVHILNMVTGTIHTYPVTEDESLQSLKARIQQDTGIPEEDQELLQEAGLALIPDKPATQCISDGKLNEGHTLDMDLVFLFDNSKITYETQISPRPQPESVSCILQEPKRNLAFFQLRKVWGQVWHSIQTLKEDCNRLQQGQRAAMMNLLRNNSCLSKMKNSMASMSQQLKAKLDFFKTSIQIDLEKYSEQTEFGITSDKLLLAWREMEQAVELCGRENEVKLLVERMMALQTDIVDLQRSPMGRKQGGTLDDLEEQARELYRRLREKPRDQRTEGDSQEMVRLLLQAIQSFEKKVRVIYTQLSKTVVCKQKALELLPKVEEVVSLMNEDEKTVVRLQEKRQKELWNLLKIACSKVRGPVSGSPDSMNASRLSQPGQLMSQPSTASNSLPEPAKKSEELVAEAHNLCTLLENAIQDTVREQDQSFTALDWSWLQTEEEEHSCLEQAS
The conditions noted are these: at 0.1 µM.

Experiment [9] concerns the target T3, Inhibitor of nuclear factor kappa-B kinase subunit beta (Homo sapiens). The conditions noted are these: at 1 µM.
Experiment [10] deals with T4, Inhibitor of nuclear factor kappa-B kinase subunit epsilon (Homo sapiens) (UniProt Q14164).
T4 sequence (whole entry): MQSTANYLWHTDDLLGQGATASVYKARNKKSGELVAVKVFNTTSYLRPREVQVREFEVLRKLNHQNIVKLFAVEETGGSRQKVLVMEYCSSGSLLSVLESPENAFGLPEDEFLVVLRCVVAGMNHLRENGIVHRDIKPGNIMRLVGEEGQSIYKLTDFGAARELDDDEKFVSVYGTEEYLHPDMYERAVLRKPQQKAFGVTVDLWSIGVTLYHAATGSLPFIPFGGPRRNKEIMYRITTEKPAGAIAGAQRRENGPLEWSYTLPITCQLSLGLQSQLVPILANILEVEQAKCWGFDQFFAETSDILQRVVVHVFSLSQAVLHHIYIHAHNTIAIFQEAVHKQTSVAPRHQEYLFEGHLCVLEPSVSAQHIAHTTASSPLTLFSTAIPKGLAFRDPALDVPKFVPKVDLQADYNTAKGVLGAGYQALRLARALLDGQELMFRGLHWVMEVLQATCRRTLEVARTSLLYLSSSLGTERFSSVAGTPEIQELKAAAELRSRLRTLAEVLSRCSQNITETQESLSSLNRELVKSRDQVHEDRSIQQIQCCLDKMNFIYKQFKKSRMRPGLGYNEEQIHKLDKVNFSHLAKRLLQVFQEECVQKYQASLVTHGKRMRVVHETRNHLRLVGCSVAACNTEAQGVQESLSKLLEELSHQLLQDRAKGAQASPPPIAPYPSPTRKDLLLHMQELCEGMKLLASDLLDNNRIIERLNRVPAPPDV
Particulars: at 0.1 µM.

In experiment [11] the target is T4, Inhibitor of nuclear factor kappa-B kinase subunit epsilon (Homo sapiens). The conditions noted are these: at 1 µM.
Experiment [12] deals with T5, Serine/threonine-protein kinase Nek1 (Homo sapiens) (UniProt Q96PY6).
T5 sequence (whole entry): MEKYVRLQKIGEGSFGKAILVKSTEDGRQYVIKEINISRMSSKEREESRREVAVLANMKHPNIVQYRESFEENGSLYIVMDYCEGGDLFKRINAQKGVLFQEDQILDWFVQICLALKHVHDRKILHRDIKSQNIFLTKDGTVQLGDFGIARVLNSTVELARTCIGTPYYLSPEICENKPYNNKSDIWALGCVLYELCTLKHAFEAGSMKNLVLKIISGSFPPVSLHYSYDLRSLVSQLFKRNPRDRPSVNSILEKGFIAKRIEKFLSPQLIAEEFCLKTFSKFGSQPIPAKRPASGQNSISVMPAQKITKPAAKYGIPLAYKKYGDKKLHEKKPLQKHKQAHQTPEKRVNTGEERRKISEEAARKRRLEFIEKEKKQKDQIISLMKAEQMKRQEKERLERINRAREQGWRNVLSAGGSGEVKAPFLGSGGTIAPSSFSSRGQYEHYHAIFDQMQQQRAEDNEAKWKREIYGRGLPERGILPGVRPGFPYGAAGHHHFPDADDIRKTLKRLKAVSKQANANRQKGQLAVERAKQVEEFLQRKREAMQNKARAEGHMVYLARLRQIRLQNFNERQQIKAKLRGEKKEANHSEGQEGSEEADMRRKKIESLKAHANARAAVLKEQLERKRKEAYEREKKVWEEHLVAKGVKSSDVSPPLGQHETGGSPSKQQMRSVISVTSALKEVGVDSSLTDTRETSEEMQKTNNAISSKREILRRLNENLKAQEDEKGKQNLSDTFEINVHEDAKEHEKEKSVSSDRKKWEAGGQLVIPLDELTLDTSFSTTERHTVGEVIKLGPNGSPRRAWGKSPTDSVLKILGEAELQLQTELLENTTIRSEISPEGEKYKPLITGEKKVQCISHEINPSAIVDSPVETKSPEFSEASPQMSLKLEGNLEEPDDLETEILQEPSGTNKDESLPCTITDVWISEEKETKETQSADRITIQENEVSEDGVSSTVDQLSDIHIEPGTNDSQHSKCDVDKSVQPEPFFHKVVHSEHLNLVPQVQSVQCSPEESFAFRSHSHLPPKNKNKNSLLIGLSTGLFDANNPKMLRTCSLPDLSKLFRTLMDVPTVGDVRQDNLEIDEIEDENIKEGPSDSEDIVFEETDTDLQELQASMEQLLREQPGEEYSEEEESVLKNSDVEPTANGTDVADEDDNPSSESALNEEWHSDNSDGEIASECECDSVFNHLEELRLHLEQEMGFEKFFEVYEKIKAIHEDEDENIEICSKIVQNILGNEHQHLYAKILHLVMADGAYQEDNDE
Particulars: at 0.1 µM.

For experiment [13], the target named is T5, Serine/threonine-protein kinase Nek1 (Homo sapiens). Particulars: at 1 µM.
Experiment [14] has as its target T6, Serine/threonine-protein kinase Nek2 (Homo sapiens) (UniProt P51955).
T6 sequence (whole entry): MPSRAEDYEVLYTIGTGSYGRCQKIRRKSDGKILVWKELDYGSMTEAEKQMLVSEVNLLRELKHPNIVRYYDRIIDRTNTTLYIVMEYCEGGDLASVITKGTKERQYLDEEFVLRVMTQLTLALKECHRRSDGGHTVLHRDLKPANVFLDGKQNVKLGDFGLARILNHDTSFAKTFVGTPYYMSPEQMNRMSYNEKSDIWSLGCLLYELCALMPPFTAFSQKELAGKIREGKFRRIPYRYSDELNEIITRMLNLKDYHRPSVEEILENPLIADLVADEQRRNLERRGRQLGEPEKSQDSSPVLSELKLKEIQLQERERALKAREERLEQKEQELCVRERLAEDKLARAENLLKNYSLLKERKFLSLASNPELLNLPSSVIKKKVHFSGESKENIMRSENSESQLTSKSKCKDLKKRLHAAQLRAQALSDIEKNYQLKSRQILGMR
Particulars: at 0.1 µM.

Experiment [15] addresses T6, Serine/threonine-protein kinase Nek2 (Homo sapiens). Particulars: at 1 µM.
For experiment [16], the target named is Serine/threonine-protein kinase Nek6 (Homo sapiens) (UniProt Q9HC98). Particulars: at 0.1 µM.
Experiment [17] has the same target. The conditions noted are these: at 1 µM.
For experiment [18], the target named is Serine/threonine-protein kinase Nek7 (Homo sapiens) (UniProt Q8TDX7). The conditions noted are these: at 0.1 µM.
For experiment [19] the target is unchanged. Particulars: at 1 µM.
Experiment [20] deals with T7, Serine/threonine-protein kinase Nek9 (Homo sapiens) (UniProt Q8TD19).
T7 sequence (whole entry): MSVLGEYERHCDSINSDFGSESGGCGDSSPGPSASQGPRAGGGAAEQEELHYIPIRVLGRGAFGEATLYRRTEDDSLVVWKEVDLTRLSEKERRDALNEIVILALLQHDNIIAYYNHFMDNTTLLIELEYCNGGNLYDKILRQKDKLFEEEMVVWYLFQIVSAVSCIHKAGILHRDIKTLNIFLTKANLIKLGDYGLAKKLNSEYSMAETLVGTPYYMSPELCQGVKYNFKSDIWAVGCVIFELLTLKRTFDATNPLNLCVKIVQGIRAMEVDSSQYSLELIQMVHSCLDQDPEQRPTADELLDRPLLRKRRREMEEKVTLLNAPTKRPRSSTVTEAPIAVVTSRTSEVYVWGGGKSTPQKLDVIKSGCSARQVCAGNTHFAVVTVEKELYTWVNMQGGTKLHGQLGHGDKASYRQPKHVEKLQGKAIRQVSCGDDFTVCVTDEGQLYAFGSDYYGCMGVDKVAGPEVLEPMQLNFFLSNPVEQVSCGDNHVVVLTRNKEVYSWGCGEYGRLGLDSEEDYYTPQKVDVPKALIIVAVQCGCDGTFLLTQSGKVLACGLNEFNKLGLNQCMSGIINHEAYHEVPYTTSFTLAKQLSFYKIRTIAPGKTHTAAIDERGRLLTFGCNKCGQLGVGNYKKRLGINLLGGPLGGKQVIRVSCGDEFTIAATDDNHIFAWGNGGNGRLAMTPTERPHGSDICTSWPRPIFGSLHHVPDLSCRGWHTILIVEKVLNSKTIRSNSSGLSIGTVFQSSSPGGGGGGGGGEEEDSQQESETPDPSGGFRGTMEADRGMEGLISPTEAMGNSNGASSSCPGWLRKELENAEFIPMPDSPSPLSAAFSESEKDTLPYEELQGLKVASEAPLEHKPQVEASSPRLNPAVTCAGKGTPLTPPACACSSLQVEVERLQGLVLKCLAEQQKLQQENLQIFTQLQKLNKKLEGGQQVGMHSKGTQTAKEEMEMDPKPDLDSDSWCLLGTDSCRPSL
The conditions noted are these: at 0.1 µM.

Chain of Casein kinase II subunit alpha (Homo sapiens) (P68400 whole entry, looked up): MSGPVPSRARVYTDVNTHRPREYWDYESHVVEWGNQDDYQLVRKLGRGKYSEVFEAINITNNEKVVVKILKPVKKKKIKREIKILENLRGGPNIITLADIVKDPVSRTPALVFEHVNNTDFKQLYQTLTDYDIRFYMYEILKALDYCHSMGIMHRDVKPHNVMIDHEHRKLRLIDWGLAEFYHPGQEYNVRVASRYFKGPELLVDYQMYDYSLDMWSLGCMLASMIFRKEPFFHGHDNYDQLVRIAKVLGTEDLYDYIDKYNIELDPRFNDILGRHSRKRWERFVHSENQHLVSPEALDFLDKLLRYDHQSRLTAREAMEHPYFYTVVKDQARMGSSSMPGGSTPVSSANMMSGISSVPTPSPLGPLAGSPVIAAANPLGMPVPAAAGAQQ
Chain of Serine/threonine-protein kinase Nek7 (Homo sapiens) (Q8TDX7 whole entry, looked up): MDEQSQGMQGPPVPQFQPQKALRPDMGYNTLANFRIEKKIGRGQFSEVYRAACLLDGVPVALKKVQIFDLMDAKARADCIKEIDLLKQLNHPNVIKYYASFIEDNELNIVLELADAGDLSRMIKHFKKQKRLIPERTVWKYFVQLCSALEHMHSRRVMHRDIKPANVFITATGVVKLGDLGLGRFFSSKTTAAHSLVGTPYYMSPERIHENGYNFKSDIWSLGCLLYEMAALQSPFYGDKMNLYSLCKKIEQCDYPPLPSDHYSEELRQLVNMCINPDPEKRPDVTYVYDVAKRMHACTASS
Chain of Serine/threonine-protein kinase Nek6 (Homo sapiens) (Q9HC98 whole entry): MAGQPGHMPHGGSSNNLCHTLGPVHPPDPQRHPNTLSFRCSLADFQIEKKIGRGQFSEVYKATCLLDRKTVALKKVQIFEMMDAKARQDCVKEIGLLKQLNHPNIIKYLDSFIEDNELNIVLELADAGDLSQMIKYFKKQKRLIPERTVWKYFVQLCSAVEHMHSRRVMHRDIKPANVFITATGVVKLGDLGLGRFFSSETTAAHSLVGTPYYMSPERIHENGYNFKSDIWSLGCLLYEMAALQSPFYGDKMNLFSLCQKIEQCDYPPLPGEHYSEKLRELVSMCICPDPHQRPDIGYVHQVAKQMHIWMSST
Chain of Sphingosine kinase 1 (Homo sapiens) (Q9NYA1 whole entry): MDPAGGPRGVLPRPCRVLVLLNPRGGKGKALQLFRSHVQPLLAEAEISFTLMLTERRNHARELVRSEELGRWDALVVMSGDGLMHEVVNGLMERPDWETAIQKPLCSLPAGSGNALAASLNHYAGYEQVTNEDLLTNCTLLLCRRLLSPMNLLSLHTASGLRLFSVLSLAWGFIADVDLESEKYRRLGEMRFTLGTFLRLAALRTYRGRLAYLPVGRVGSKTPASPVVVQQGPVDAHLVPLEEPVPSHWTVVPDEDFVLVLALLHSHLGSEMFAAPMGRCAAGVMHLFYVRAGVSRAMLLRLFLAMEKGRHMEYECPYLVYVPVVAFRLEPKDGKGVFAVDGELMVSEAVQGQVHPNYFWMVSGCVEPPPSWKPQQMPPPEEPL

On to `Fc1ccc(-c2ncn(C3CCNCC3)c2-c2ccnc(Oc3ccccc3)n2)cc1`, for which the inhibition in experiment [1] was -1.73%; in [2] it was 1.51%; in [3], 1.09%; in [4], 6.73%; in [5] it was 1.68%; in experiment [6], -3.14%. In addition, the inhibition in [7] came out at 1.08%; in experiment [8], 4.13%; in experiment [9] it was 3.12%; in [10], 2.6%; in [11], 3.7%; in [12] it was 1.07%. For the same compound, the inhibition in experiment [13] was determined as 1.73%; in experiment [14] it was 3.29%; in experiment [15], 1.85%; in experiment [16], 7.63%; in [17], 2.1%; in experiment [18] it was 2.34%. In addition, the inhibition in experiment [19] was determined as 6.68%; in experiment [20], 2.53%.
